These results are taken from PubChem BioAssay (NCATS).

Results filed as inconclusive are left out. The source made the active and inactive calls. Calls come from the whole dose curve; as a rule, active = well fitted cell-killing curve with a large enough effect; inconclusive = small, poorly fitted or top-dose-only effect, or effect the other way; inactive = no such curve, though single readings can be large or run the other way.
Potency is the fitted concentration of half-maximal effect.

The assay can be described thus: Viability qHTS for spleen associated tyrosine kinase inhibitor (SYKi) drug resistant MV4-11 cells (AID 1963824). Note: nearly all actives have a fitted effect of over 35% in size. To be noted: SYKi-resistant MV4-11 viability, CellTiter-Glo, 72 h; series mostly up to 45 µM; viability, % of control: at the top concentration. In outline: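 SYK-inhibitor-resistant MV4-11 AML cells were seeded at 500 per well onto compound and cultured 72 hours (37 °C, 5% CO2). CellTiter-Glo was then added, and after 10 min at room temperature, luminescence gave viability.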
Turning to `CC(=O)O[C@@H]1[C@@H](O)[C@H](O[C@@H]2[C@@H](O)[C@@H](O)[C@H](O[C@H]3[C@H](O[C@H]4[C@H](O[C@H]5CC[C@@]6(C)C(CC[C@]7(C)C6CC=C6[C@@H]8CC(C)(C)CC[C@]8(C(=O)O)CC[C@]67C)[C@]5(C)CO)O[C@H](CO)[C@@H](O)[C@@H]4O)OC[C@@H](O)[C@@H]3O)O[C@H]2C)OC[C@H]1O` (some centres undefined), the Potency was 3.9 µM (active).

`CNC(=O)c1ccc(-c2cnc3cnc(C(=O)N(C)c4ccc(Cl)cc4)cn23)cc1`: the Potency is 18.4 µM (active).

For `O=C(Cc1c(F)cccc1F)Nc1cc(OCc2ccc(Cl)cc2)ccn1`, the Potency was 14.6 µM (active).

Consider `CC/C(=C(/c1ccc(/C=C/C(=O)O)cc1)c1ccc2[nH]ncc2c1)c1ccc(F)cc1Cl`, for which the Potency was 16.6 µM (active).

Regarding `CC(Cc1cccc(C(F)(F)F)c1)NCCOC(=O)c1ccccc1` (centres undefined), the “viability, % of control” value was 85.5% (inactive).

Turning to `C[C@@H]1C[C@@H](O)[C@@]2(CO)C(CO)=CCC[C@@H]2[C@@]12C[C@@H](c1ccoc1)OC2=O`, the “viability, % of control” value was 89.1% (inactive).

Regarding `CO[C@H]1C[C@@H]2CC[C@@H](C)[C@@](O)(O2)C(=O)C(=O)N2CCCC[C@H]2C(=O)O[C@H]([C@H](C)C[C@@H]2CC[C@@H](OCCO)[C@H](OC)C2)CC(=O)[C@H](C)/C=C(/C)[C@@H](O)[C@@H](OC)C(=O)[C@H](C)C[C@H](C)/C=C\C=CC=C1C`, the Potency was 11.8 µM (active).

In the case of `CCN(CC)CCNC(=O)c1c(C)[nH]c(/C=C2\C(=O)Nc3ccc(Cl)cc32)c1C`, the Potency is 0.0146 µM (active).

For `CC(C)(C)n1nc(-c2cccc3ccccc23)c2c(N)ncnc21`, the Potency is 14.6 µM (active).
